In publication PMC5540273 (PLoS ONE, 2017):

Experiments:
Details in all cases: concentration: 1 μM,replicates: in singlicate; n = 1
[1] = tested on: AAK1
[2] = tested on: ABL1-nonphosphorylated
[3] = tested on: ABL1-phosphorylated
[4] = tested on: ABL2
[5] = tested on: ACVR1B
[6] = tested on: ACVR1
[7] = tested on: ACVR2A
[8] = tested on: ACVR2B
[9] = tested on: ACVRL1
[10] = tested on: T1, ADCK3
T1 construct: gene CABC1

[11] = tested on: ADCK4
[12] = tested on: AKT1
[13] = tested on: AKT2
[14] = tested on: AKT3
[15] = tested on: ALK
[16] = tested on: T2, AMPK-alpha1
T2 construct: gene PRKAA1

[17] = tested on: T3, AMPK-alpha2
T3 construct: gene PRKAA2

[18] = tested on: ANKK1
[19] = tested on: T4, ARK5
T4 construct: gene NUAK1

[20] = tested on: T5, ASK1
T5 construct: gene MAP3K5
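Note: KINOMEscan kinase panel screen.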

Row | SMILES | %Inh [1] [%] | %Inh [2] [%] | %Inh [3] [%] | %Inh [4] [%] | %Inh [5] [%] | %Inh [6] [%] | %Inh [7] [%] | %Inh [8] [%] | %Inh [9] [%] | %Inh [10] [%] | %Inh [11] [%] | %Inh [12] [%] | %Inh [13] [%] | %Inh [14] [%] | %Inh [15] [%] | %Inh [16] [%] | %Inh [17] [%] | %Inh [18] [%] | %Inh [19] [%] | %Inh [20] [%]
1 | CNC(=O)c1ccccc1Nc1nc(Nc2cccc(CS(C)(=O)=O)c2)ncc1C.O=CO [GSK1520489] | 85 | 99.9 | 99.9 | 99.4 | 71 | 76 | 7 | 54 | 2 | 0 | 33 | 0 | 0 | 0 | 95.1 | 96.4 | 97.9 | 39 | 99.1 | 0
2 | CN(c1cccc(CNc2nc(Nc3ccc4c(c3)CC(=O)N4)ncc2C(F)(F)F)c1)S(C)(=O)=O | 51 | 46 | 3 | 16 | 0 | 0 | 0 | 0 | 0 | 0 | 29 | 0 | 0 | 0 | 41 | 26 | 5 | 0 | 99.3 | 0
3 | CCN1CCN(CCCC(=O)Nc2n[nH]c3nc(-c4ccc(O)cc4)c(Br)cc23)CC1 [SB-731579] | 0 | 64 | 31 | 100 | 0 | 78 | 0 | 2 | 63 | 0 | 16 | 0 | 0 | 0 | 0 | 0 | 0 | 0 | 5 | 0
4 | CN1CCN(CCCNc2nccc(-c3c(-c4ccc(F)cc4)nn4cc(C(N)=O)ccc34)n2)CC1 [GW622475] | 33 | 10 | 0 | 17 | 94.9 | 90.6 | 19 | 45 | 77 | 96.7 | 100 | 0 | 12 | 0 | 26 | 18 | 11 | 29 | 19 | 0
5 | COc1cccc(OC)c1C(=O)Nc1cccc(-c2nn3ccccc3c2-c2ccnc(Nc3cccc(F)c3)n2)c1 [GSK361065] | 0 | 28 | 18 | 100 | 15 | 17 | 7 | 27 | 7 | 0 | 0 | 4 | 0 | 0 | 0 | 25 | 4 | 93.2 | 0 | 22
6 | Cc1cccc(-c2nc(Nc3ccncc3)c3sccc3n2)n1 [GW869641] | 25 | 0 | 16 | 0 | 96.5 | 0 | 42 | 41 | 14 | 0 | 8 | 5 | 0 | 3 | 33 | 20 | 27 | 12 | 0 | 25
7 | COc1ccc(Nc2nccc(N3CCC(NC(=O)c4cccc(C#N)c4)C3)n2)cc1 (centres unmarked) [GSK1379730] | 0 | 0 | 0 | 9 | 4 | 24 | 0 | 0 | 0 | 0 | 9 | 0 | 0 | 0 | 28 | 0 | 0 | 0 | 0 | 0
8 | COC(=O)Nc1nc2cc(Oc3ccc(NC(=O)Nc4cc(C(F)(F)F)ccc4Cl)cc3)ccc2[nH]1.Cl [GW697465] | 0 | 97 | 32 | 89 | 0 | 0 | 0 | 0 | 0 | 82 | 48 | 0 | 0 | 0 | 30 | 0 | 0 | 0 | 0 | 11
9 | CC(=O)c1c(-c2ccncc2)[nH]c(-c2ccncc2)c1C [GW493036] | 14 | 0 | 0 | 7 | 0 | 7 | 0 | 17 | 0 | 4 | 46 | 0 | 1 | 28 | 31 | 13 | 0 | 3 | 3 | 17
10 | Cc1ccc2c(-c3ccnc(Nc4ccc(C(F)(F)F)cc4)n3)cnn2n1 [GW819776] | 12 | 36 | 28 | 1 | 11 | 0 | 0 | 0 | 0 | 5 | 35 | 0 | 0 | 0 | 0 | 11 | 8 | 0 | 0 | 0
